Experimental data published in the supplement of paper PMC10849652.
Targets with a hit are over-represented here; the source holds about 8,800 in all. About 0.5% of all pairs of compound and target were hits. Values without a mark were called inactive.

Columns and labels:
Assay in all cases: log2 fold change, soluble protein after heating vs DMSO (PISA); higher = thermal stabilisation; K562 lysate, 10 uM; active = over 0.2 and 3.5 SD of the protein, either way, in both replicates (recomputed)
vemurafenib = compound: CCCS(=O)(=O)Nc1ccc(F)c(C(=O)c2c[nH]c3ncc(-c4ccc(Cl)cc4)cc23)c1F [vemurafenib]
In short: (§1)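 Thermal stability, expressed as log-two fold change relative to solvent controls, is given from duplicates. Crude K562 extract in PBS pH 7.4 with 1 mM MgCl2, at 1 mg/mL protein, was treated with 10 μM compound for 30 min and heated in aliquots for 3 min across 48°C-58°C. After pooling, adjustment to 0.5% NP-40 at 4°C and centrifugation at 21,000xg for 90 min, supernatant protein was measured by TMTpro 16plex LC-MS/MS with channel sums equalised.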

[1] = compound: CCCS(=O)(=O)Nc1ccc(F)c(C(=O)c2c[nH]c3ncc(Cl)cc23)c1F
In short: as §1

barasertib = compound: CCN(CCCOc1ccc2c(Nc3cc(CC(=O)Nc4cccc(F)c4)[nH]n3)ncnc2c1)CCOP(=O)(O)O [barasertib]
In short: as §1

[2] = compound: CC[C@@H]1C(=O)N(C)c2cnc(Nc3ccc(C(=O)NC4CCN(C)CC4)cc3OC)nc2N1C1CCCC1
In short: as §1

volasertib = compound: CC[C@@H]1C(=O)N(C)c2cnc(Nc3ccc(C(=O)N[C@H]4CC[C@H](N5CCN(CC6CC6)CC5)CC4)cc3OC)nc2N1C(C)C [volasertib]
In short: as §1

[3] = compound: CCn1c(C(=O)N(C2CC2)C2CC2)cc2c3c(ncn3C)c(Nc3cc(C)n(C)n3)nc21
In short: as §1

[4] = compound: CCn1cc(-c2ccnc3[nH]c(-c4cccc(CN(C)C)c4)cc23)c(-c2ccc(NC(=O)N(C)C)cc2)n1
In short: as §1

[5] = compound: CN1CCC(CNc2ccc3ncc(-c4cccc(OC(F)(F)F)c4)n3n2)CC1
In short: as §1

saracatinib = compound: CN1CCN(CCOc2cc(OC3CCOCC3)c3c(Nc4c(Cl)ccc5c4OCO5)ncnc3c2)CC1 [saracatinib]
In short: as §1

sotrastaurin = compound: CN1CCN(c2nc(C3=C(c4c[nH]c5ccccc45)C(=O)NC3=O)c3ccccc3n2)CC1 [sotrastaurin]
In short: as §1

alvocidib = compound: CN1CC[C@H](c2c(O)cc(O)c3c(=O)cc(-c4ccccc4Cl)oc23)[C@H](O)C1 [alvocidib]
In short: as §1

Tubastatin A = compound: CN1CCc2c(c3ccccc3n2Cc2ccc(C(=O)NO)cc2)C1 [Tubastatin A]
In short: as §1

[6] = compound: CNC(=O)C1=CC=CC=C1NC2=NC(=NC=C2Cl)NC3=C(C=C(C=C3)N4CCOCC4)OC
In short: as §1

defactinib = compound: CNC(=O)c1ccc(Nc2ncc(C(F)(F)F)c(NCc3nccnc3N(C)S(C)(=O)=O)n2)cc1 [defactinib]
In short: as §1

[7] = compound: CNc1nc(-c2ccc3c(N)n[nH]c3c2)cc(N2C[C@@H](C(=O)NC3CCCCC3)CC[C@H]2C)n1
In short: as §1

encorafenib = compound: COC(=O)N[C@@H](C)CNc1nccc(-c2cn(C(C)C)nc2-c2cc(Cl)cc(NS(C)(=O)=O)c2F)n1 [encorafenib]
In short: as §1

[8] = compound: COC(=O)[C@H](CCSC)NC(=O)C1=C(C=C(C=C1)NC[C@H](CS)N)C2=CC=CC=C2
In short: as §1

alisertib = compound: COc1cc(Nc2ncc3c(n2)-c2ccc(Cl)cc2C(c2c(F)cccc2OC)=NC3)ccc1C(=O)O [alisertib]
In short: as §1

[9] = compound: COc1cc2nc(-c3cc(F)ccc3O)nc(N[C@@H]3CNC[C@H]3C(C)(C)O)c2cc1OC
In short: as §1

gefitinib = compound: COc1cc2ncnc(Nc3ccc(F)c(Cl)c3)c2cc1OCCCN1CCOCC1 [gefitinib]
In short: as §1

UniProt Q9Y6B2, sequence (Q9Y6B2 whole entry, looked up): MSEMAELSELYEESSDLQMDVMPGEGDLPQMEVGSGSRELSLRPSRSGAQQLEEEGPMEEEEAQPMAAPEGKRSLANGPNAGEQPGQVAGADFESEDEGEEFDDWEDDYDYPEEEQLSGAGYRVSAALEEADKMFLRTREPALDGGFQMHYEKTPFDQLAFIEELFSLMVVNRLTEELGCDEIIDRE
UniProt Q8TF64, sequence (Q8TF64 whole entry, looked up): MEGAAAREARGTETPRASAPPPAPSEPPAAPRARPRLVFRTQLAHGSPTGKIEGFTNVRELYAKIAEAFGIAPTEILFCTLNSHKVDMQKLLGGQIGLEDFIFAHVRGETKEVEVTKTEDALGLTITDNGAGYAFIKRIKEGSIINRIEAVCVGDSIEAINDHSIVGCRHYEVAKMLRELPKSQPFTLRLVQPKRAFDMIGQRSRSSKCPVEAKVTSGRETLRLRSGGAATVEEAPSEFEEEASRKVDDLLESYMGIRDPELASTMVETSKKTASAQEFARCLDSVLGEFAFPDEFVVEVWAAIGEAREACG
UniProt Q96G46, sequence (Q96G46 whole entry, looked up): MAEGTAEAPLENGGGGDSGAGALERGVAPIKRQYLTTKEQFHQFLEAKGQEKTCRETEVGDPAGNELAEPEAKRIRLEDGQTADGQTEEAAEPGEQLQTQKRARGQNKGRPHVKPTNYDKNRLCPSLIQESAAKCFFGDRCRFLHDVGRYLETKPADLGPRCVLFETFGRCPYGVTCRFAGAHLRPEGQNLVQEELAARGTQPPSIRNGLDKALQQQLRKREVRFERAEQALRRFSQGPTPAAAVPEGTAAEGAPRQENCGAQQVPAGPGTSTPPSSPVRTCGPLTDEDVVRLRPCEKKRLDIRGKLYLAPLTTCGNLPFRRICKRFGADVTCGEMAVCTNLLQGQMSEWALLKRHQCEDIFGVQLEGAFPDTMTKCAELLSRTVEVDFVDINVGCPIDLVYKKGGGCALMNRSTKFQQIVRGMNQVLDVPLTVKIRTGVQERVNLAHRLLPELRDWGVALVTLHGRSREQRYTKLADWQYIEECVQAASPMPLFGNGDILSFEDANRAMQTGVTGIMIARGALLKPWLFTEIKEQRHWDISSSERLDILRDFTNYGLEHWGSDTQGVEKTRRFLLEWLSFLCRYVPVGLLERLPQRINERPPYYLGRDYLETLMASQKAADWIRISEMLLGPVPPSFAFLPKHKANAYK
UniProt Q9H6S3, sequence (Q9H6S3 whole entry, looked up): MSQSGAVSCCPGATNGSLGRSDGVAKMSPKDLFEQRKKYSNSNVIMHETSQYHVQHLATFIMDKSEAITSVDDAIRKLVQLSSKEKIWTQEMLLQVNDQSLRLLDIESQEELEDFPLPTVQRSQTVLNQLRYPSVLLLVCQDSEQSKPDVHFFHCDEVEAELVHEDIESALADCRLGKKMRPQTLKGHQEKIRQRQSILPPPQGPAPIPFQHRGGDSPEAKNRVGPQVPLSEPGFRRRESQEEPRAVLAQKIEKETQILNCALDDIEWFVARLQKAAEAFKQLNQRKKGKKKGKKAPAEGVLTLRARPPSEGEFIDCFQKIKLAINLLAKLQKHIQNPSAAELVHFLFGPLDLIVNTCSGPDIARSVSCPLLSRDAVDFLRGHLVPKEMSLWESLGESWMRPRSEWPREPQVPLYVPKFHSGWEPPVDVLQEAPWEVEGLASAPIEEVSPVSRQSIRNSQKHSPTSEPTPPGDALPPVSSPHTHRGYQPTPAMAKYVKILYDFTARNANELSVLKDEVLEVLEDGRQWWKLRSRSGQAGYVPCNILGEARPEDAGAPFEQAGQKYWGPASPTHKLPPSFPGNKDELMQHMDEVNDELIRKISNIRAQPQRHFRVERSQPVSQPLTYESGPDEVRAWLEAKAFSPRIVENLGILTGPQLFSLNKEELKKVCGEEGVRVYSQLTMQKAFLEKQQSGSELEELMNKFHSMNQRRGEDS
UniProt Q96PZ2, sequence (Q96PZ2 whole entry, looked up): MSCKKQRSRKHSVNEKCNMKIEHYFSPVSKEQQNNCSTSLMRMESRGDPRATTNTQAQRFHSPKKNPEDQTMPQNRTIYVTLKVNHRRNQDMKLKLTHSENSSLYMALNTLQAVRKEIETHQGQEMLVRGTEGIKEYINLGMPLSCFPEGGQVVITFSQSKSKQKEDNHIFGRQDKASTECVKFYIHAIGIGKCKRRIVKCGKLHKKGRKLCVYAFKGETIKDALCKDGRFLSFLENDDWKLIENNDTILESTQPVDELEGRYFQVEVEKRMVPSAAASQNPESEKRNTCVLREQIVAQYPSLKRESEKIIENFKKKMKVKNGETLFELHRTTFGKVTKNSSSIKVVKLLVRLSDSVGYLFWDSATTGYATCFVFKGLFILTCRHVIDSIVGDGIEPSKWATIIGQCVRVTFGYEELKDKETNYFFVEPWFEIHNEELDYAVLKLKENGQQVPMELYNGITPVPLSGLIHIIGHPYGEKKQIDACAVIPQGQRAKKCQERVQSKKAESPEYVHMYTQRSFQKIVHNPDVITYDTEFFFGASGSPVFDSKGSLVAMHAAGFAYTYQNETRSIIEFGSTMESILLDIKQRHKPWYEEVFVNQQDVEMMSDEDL
UniProt Q8TAG9, sequence (Q8TAG9 whole entry, looked up): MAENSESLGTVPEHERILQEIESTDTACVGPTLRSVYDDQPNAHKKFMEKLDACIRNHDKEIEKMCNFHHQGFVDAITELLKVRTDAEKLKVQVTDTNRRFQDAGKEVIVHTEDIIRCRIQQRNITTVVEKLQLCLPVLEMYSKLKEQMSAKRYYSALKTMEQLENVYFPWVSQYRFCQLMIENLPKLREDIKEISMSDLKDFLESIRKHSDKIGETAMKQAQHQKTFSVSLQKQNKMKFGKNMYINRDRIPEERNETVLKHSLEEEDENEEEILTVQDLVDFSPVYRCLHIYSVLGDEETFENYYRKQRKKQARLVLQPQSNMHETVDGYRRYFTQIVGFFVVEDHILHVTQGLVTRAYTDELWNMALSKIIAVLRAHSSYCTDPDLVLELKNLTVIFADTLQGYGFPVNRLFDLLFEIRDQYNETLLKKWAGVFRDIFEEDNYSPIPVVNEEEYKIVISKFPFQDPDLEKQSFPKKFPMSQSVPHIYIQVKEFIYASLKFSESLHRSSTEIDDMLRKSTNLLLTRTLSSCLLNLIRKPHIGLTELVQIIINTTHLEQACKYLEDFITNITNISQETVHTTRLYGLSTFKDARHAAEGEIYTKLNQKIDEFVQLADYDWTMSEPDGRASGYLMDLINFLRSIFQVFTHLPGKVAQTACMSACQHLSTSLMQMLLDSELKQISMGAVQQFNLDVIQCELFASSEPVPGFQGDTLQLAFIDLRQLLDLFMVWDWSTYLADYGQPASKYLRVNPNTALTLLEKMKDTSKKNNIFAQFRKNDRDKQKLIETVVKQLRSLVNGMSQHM
UniProt Q9NZJ5, sequence (Q9NZJ5 whole entry, looked up): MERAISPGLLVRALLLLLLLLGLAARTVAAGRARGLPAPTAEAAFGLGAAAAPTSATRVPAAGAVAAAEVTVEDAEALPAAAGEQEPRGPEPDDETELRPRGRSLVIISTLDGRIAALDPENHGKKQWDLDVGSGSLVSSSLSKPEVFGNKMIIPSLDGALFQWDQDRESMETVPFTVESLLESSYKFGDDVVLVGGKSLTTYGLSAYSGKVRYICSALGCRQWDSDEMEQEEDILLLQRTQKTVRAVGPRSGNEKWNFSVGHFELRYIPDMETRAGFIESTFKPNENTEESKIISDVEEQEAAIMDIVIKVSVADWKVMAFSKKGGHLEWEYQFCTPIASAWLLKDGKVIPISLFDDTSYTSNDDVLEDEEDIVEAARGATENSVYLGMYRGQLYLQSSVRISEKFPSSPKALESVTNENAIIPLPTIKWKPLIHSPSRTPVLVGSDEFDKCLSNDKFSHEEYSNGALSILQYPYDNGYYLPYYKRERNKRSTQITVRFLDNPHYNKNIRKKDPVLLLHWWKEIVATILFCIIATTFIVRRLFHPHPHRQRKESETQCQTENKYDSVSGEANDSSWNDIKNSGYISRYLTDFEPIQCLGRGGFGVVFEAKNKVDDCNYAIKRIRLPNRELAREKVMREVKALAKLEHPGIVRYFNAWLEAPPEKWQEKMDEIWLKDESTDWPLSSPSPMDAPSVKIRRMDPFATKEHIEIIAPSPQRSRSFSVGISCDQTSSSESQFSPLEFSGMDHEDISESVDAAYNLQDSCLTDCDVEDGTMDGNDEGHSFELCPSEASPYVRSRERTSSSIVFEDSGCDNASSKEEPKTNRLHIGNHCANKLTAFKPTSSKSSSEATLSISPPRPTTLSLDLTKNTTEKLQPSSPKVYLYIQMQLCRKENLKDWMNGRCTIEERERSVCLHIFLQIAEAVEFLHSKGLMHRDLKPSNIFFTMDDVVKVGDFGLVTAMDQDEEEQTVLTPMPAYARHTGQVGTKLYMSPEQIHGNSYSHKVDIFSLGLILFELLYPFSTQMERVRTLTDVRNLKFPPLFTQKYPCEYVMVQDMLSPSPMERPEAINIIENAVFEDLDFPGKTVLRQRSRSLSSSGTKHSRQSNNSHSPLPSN
UniProt Q9H8W3, sequence (Q9H8W3 whole entry, looked up): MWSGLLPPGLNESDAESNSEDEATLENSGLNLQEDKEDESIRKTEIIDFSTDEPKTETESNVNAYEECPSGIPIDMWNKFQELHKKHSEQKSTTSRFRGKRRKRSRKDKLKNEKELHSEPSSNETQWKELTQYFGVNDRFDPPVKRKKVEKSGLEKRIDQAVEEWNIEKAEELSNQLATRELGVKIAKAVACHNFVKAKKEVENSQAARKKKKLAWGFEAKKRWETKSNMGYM
UniProt Q9NRW4, sequence (Q9NRW4 whole entry, looked up): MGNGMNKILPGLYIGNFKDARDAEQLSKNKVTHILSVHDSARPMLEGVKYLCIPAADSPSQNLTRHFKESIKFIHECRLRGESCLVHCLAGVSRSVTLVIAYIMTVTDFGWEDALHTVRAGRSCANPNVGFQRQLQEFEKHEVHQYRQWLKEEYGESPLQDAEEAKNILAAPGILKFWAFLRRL
UniProt Q6IPR1, sequence (Q6IPR1 whole entry, looked up): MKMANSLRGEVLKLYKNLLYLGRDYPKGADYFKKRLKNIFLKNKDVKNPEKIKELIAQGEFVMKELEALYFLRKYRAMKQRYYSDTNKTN

| Target | log2 fold change (vemurafenib) | log2 fold change [1] | log2 fold change (barasertib) | log2 fold change [2] | log2 fold change (volasertib) | log2 fold change [3] | log2 fold change [4] | log2 fold change [5] | log2 fold change (saracatinib) | log2 fold change (sotrastaurin) | log2 fold change (alvocidib) | log2 fold change (Tubastatin A) | log2 fold change [6] | log2 fold change (defactinib) | log2 fold change [7] | log2 fold change (encorafenib) | log2 fold change [8] | log2 fold change (alisertib) | log2 fold change [9] | log2 fold change (gefitinib) |
| --- | --- | --- | --- | --- | --- | --- | --- | --- | --- | --- | --- | --- | --- | --- | --- | --- | --- | --- | --- | --- |
| DUS3L (UniProt Q96G46) | -0.055 | 0.004 | -0.038 | -0.025 | 0.005 | -0.043 | 0.246 (active) | -0.048 | 0.021 | 0.033 | 0.076 | -0.065 | -0.012 | -0.023 | 0.001 | 0.091 | -0.024 | -0.02 | 0.036 | -0.005 |
| EXOC6 (UniProt Q8TAG9) | -0.041 | 0.033 | 0.032 | -0.033 | -0.047 | 0.032 | -0.05 | -0.075 | 0.018 | 0.06 | -0.014 | -0.092 | 0.013 | 0.008 | -0.017 | 0.015 | 0.039 | 0.007 | 0.016 | 0.003 |
| ELAVL4 (UniProt P26378) | -0.045 | 0.035 | – | -0.119 | -0.038 | 0.054 | -0.006 | 0.029 | -0.052 | 0 | 0.019 | -0.125 | 0.036 | -0.007 | -0.003 | 0.003 | 0.211 | 0.136 | -0.031 | 0.056 |
| EPS8L2 (UniProt Q9H6S3) | – | 0 | -0.049 | 0.022 | 0.023 | -0.034 | -0.196 | 0.056 | 0.045 | -0.049 | -0.009 | 0.078 | -0.016 | – | 0.031 | 0.096 | -0.037 | 0.01 | -0.036 | -0.149 |
| FAM111A (UniProt Q96PZ2) | -0.02 | 0.432 (active) | – | -0.34 | -0.045 | 0.112 | – | – | 0.055 | -0.016 | – | -0.083 | 0.022 | 0.053 | -0.119 | -0.074 | -0.11 | – | -0.091 | – |
| EIF2AK3 (UniProt Q9NZJ5) | – | -0.216 | – | – | 0.231 | 0.119 | -0.063 | -0.199 | 0.01 | – | 0.281 | -0.369 | 0.28 | – | 0.104 | – | – | -0.128 | -0.197 | 0.001 |
| ETFRF1 (UniProt Q6IPR1) | 0.084 | -0.003 | 0.012 | – | -0.03 | 0 | -0.005 | -0.03 | -0.01 | -0.002 | 0.025 | 0.032 | -0.006 | -0.071 | 0.021 | – | – | 0.003 | -0.042 | -0.009 |
| FOXL2 (UniProt P58012) | – | 0.026 | 0.051 | 0.01 | 0.046 | 0.174 | – | – | -0.038 | – | – | -0.049 | 0.031 | – | 0.005 | 0.079 | 0.138 | – | 0.015 | – |
| GIPC3 (UniProt Q8TF64) | – | -0.119 | 0.055 | -0.15 | -0.041 | -0.045 | -0.01 | 0.144 | 0.029 | 0.006 | -0.108 | -0.071 | 0.055 | – | -0.157 | 0.028 | 0.05 | -0.194 | 0.008 | 0.073 |
| EID1 (UniProt Q9Y6B2) | – | – | – | 0.015 | – | 0.001 | -0.073 | 0.002 | -0.157 | – | -0.061 | -0.004 | 0.036 | – | 0.046 | -0.057 | 0.072 | -0.067 | – | 0.022 |
| FAM204A (UniProt Q9H8W3) | -0.003 | – | – | – | – | 0.059 | 0.273 | -0.614 (active) | – | -0.083 | -0.139 | -0.036 | 0.018 | 0.146 | – | – | – | – | – | – |
| GDE1 (UniProt Q9NZC3) | – | 0.038 | 0.108 | 0.107 | 0.092 | 0.005 | 1.04 (active) | -0.455 (active) | 0.035 | -0.064 | 0.307 | -0.047 | 0.014 | – | 0.024 | -0.045 | -0.02 | – | -0.038 | – |
| DUSP22 isoform 2 (UniProt Q9NRW4) | 0.134 | -0.109 | -0.016 | – | 0.006 | -0.033 | -0.125 | 0.052 | 0.009 | – | 0.034 | -0.079 | -0.066 | -0.085 | 0.043 | – | – | 0.18 | -0.11 | -0.101 |
